Only some compounds are listed: those with a hit (about 7.1% of all), similar ones and a draw of the others.
ATXN2 expr inh: reduces ATXN2 reporter expression in HEK-293 cells; HEK-293 ATXN2-luciferase reporter, luminescence, 24 h; 360,000 compounds, 0.72% hits; Potency, µM (titrated, usually from 57 µM), for the others: at the highest dose activity change, negative = inhibition, hits mostly inhibitors; also: potency is read from the fitted curve at half-maximal effect; % is scaled to controls: 0 for no effect and ±100 for the full control effect; nearly all actives have a fitted effect of over 55% in size
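qHTS (up to 57 uM final) was run with 24 h compound exposure of reporter cells at 37 °C. Each well was multiplexed: SteadyGlo luminescence measured ATXN2-luciferase expression after a fluorogenic Gly-Phe-AFC viability readout (25 uM final).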
SW480 rerep: DNA re-replication induction in SW480 cells | SW480 DNA re-replication, Hoechst DNA content imaging, 48 h | Potency, µM (series often up to 46.1 µM), inactives show top-dose re-replication activation, actives largely listed as activators | 340,000 compounds, 1.8% hits | AID 624297; also: potency is read from the fitted curve at half-maximal effect; % of control where 0% means no effect; nearly all actives have a fitted effect of over 55% in size
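Cells (250 per well) received 23 nL compound or DMSO by pin tool and were kept 48 hr at 37 C, 5% CO2. Nuclei were then stained with Hoechst for 40 min and scanned for DNA content.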
ATXN viability: cell viability loss in ATXN counter-screen. S2 cells (HEK-293 line with an ATXN2-luciferase reporter) viability, CellTiter-Fluor protease fluorescence, 24 h. Potency, µM (highest dose often 56.7 µM), actives largely listed as cytotoxic. 400,000 compounds, 0.49% hits. AID 651635; also: potency is read from the fitted curve at half-maximal effect; nearly all actives have a fitted effect of over 40% in size
MCF10A rereplic: inducers of DNA re-replication in MCF 10A breast cells | MCF 10A DNA re-replication, Hoechst nuclear intensity, 48 h | Potency, µM (titrated, usually from 46.1 µM), for the others: at the top dose activity, positive = re-replication, usual class: activators | 350,000 compounds, 2.9% hits | AID 624296; also: potency is read from the fitted curve at half-maximal effect; % of control where 0% means no effect; nearly all actives have a fitted effect of over 50% in size
IL-1B inflam inh: blocks inflammasome-driven IL-1 beta release; THP-1 LPS/ATP IL-1B secretion, AlphaLISA, 16 h; active compounds read low; activity change, % at 57.5 µM; 360,000 compounds, 4.7% hits; AID 743279; in the data active = activity change below about -50%; inconclusive = mostly about -30% to -49%; also: % is scaled to controls: 0 for no effect and ±100 for the full control effect
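THP-1 cells pretreated 1 hr with compounds (up to 57.5 uM final), then stimulated with LPS (250 ng/mL final) plus ATP (1.25 mM final); secreted IL-1B measured by AlphaLISA after 16 hr, decreased signal indicating inhibition.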
PINK1 modulator: changes PINK1 expression; AID 624263; PINK1 immunofluorescence, high-content cytometry, 24 h; 410,000 compounds, 0.2% hits; Potency, µM (titrated, usually from 76.6 µM), without a hit: top-dose activation (PINK1 increase), actives largely listed as activators; active = well fitted activation curve with a large enough effect; inconclusive = small, poorly fitted or top-dose-only effect; cell line not stated here; also: potency is read from the fitted curve at half-maximal effect; % of control where 0% means no effect; nearly all actives have a fitted effect of over 65% in size
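Compound titrations (5 concentrations, 24 h) on a stable cell line; DMSO and CCCP controls. Endpoint: fixed-cell PINK1 immunofluorescence with mitochondrial, cell and nuclear markers, scanned by microplate cytometer.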
* hit, by the source's call; i = inactive; ? = inconclusive; / = no result shown; [ ] = dose if it differs, or a comment. Unless noted, calls follow the shape of the dose curve; as a rule, active = well fitted curve in the direction sought with a large enough effect; inconclusive = small, poorly fitted or top-dose-only effect, or another doubt; inactive = no such curve, though single readings can be large; an effect the other way counts as inactive or inconclusive.

SMILES	ATXN2 expr inh	SW480 rerep	ATXN viability	MCF10A rereplic	IL-1B inflam inh	PINK1 modulator
COc1cccc(NC(=O)Cn2nnc(-c3nc(-c4ccccc4)no3)c2N)c1	/	/	/	/	/	5%
CCN(CC)CCn1c(=N)n(CC(O)COc2cccc(C)c2)c2ccccc21 (centres undefined)	-31%[11.3 µM]	?	?	?	-67*	1%
Oc1ccccc1CNCC12CC3CC(CC(C3)C1)C2	9%	?	i	-2%	-87*	11%
COc1ccc(CC(N)c2csc(NC(=O)Nc3cccc(C(F)(F)F)c3)n2)cc1 (centres undefined)	?	/	?	/	-57*	-1%
N#Cc1c(NC(=S)NC(=O)C2CCCC2)sc2c1CCCCC2	7%	-2%	?	?	-54*	?
Cc1ccnn1CC(=O)N1CCOc2c(cc(-c3csc4ccccc34)cc2OC2CCOC2)C1 (centres undefined)	/	/	i	/	/	3%
CC(=O)c1cccc(NC(=O)c2sc(-n3nc(C)c(Cc4ccc5c(c4)OCO5)c3C)nc2C)c1	/	/	/	/	/	1%
Cc1nn(Cc2c(F)c(F)c(F)c(F)c2F)c(C)c1NC(=O)c1nn(C)cc1[N+](=O)[O-]	-1%	5%	i	?	36	-4%[38.3 µM]
Cc1nc(N2CCC3(CC2)OCCO3)c2nnn(Cc3ccccc3F)c2n1	12%	-3%	i	?	-60*	0%
CCOc1ccc(-n2nc(CO)c(C(=O)NCc3cccc(OC)c3)n2)cc1	/	/	/	/	/	2%
C/C(CC(=O)Nc1ccccn1)=N\NC(=O)c1ccccc1O	?	1.3µM*	?	14%	145	4%
CN1CCN(c2ccc(C(=O)c3ccc(Br)cc3)cc2[N+](=O)[O-])CC1	-16%	?	i	1%	-220*	2%
COc1ccc(NC(=O)C2CCN(S(C)(=O)=O)CC2)cc1	2%	0%	i	?	23	1%[38.3 µM]
Cc1cccc(C(=O)NCC2Cc3cc(F)cc(-c4cnccn4)c3O2)n1 (centres undefined)	/	/	i	/	/	0%
COc1ccc(CN2CCN(C(C)=O)CC2)cc1OC1CCN(C(=O)c2ccc3ccccc3n2)CC1	/	/	i	/	/	0%
O=C(Cc1cccc(C(F)(F)F)c1)Nc1ccccc1	-13%	-1%	i	-4%	-14	1%
CCCCN(C(=O)CSc1cc(C)c2ccccc2n1)c1c(N)n(Cc2ccccc2)c(=O)[nH]c1=O	4%	?	i	15%	-59*	1%
C=CCOc1ccc2ccccc2c1CNCCCN1CCOCC1	-4%	3%	i	26%	-10	-2%
CC[C@]1(c2cccc(C)c2)C(=O)N(C(=O)OC)N1C(=O)OC	-8%	1%	i	?	-105*	8%
COc1ccc2oc(C(=O)OCC(=O)N3CCC(C)CC3)c(C)c2c1	4%	-4%	i	-1%	-55*	0%
COc1ccc(NC(=O)Cn2c(=O)n(Cc3ccccc3)c(=O)c3oc4ccccc4c32)cc1Cl	23%	/	?	/	/	-1%
O=C1/C(=C/c2ccccc2)Nc2ccccc21	-3%	4%	i	0%	?	13%[38.3 µM]
CCSC1=NC(C)(C)C=C(/C=C/c2ccc(Cl)cc2Cl)N1	-6%	?	i	?	-93*	-1%
COc1cc(OC)c(OC)cc1/C=C/c1ccc2ccccc2n1	/	/	/	/	/	6%
COc1ccc(NC(=O)C2CCN(S(=O)(=O)c3ccc4c(c3)CCCC(=O)N4)CC2)c(OC)c1	1%	/	i	/	/	1%
SMILES	ATXN2 expr inh	SW480 rerep	ATXN viability	MCF10A rereplic	IL-1B inflam inh	PINK1 modulator
CC1(C)N=C(SCC(=O)Nc2ccc(Cl)cc2Cl)C(c2ccccc2)=N1	-2%	3%	i	?	-87*	0%
Cc1cccc(C)c1NC(=O)CN(C)C(=O)c1ccc(-c2cccc(C(F)(F)F)c2)o1	-8%	4.1µM*	i	-27%	-1	3%
O=C(NCC1CCOCC1)c1ccc(-c2ccc(F)c(F)c2)c2ccoc12	-23%	/	i	/	-92*	3%
CC(=O)c1ccc(OCCCN2CCCCC2)cc1	12%	-15%	i	1%	24	-3%
C[C@H](NC(=O)c1[nH]cnc1C(=O)Nc1ccc(Cl)cc1)c1ccccc1	?	-31%[9.22 µM]	?	16µM*	-24	0%
COc1cccc(Sc2nc(N(C)C)ncc2S(=O)(=O)c2ccc(Cl)cc2)c1	/	/	/	/	/	4%
CC1(C)Cc2c(sc(NC(=O)c3ccc(S(=O)(=O)N4CCCCCC4)cc3)c2C(N)=O)C(C)(C)N1	-15%	?	?	?	i	6%
O=C(NCc1ccccc1Cl)C1CCCN(c2nc3ccccc3n3cccc23)C1 (centres undefined)	/	/	/	/	/	6%
O=C(Nc1cc(-c2nc3ncccc3o2)ccc1Cl)c1ccc([N+](=O)[O-])o1	-7%	1.3µM*	i	1.3µM*	-23	1%
O=C(NCc1ccccn1)c1cnn(-c2nccc(-c3cc4ccccc4o3)n2)c1C1CC1	/	/	i	/	/	5%
COc1cc(OC)c(OC)cc1/C=C/c1cc(C(F)(F)F)[nH]c(=O)n1	4%	18µM*	i	23µM*	-7	-3%
CCc1ccc2oc(-c3cccc(NC(=O)C(C)(C)Oc4ccc(Br)cc4)c3)nc2c1	84%	/	i	/	/	0%
COc1ccc(CCNC(=O)Cn2cc(S(=O)(=O)Cc3ccccc3Cl)c3ccccc32)cc1OC	/	/	/	/	/	-1%
NC(=O)Cn1c(=O)n(-c2ccccc2)c(=O)c2oc3ccccc3c21	-12%	10%	i	0%	-50*	3%
O=C(NCc1ccco1)C1CC(c2ccc(Cl)c(Cl)c2)=NO1 (centres undefined)	0%	-4%	i	?	21	0%
Cc1ccsc1/C=N/Nc1nc2ccccc2[nH]1	?	5%	i	26%	35	0%
Cc1ccc(C2=NN=C(NC(=O)C(F)(F)F)SC2)cc1	10%	-5%	i	2%	-82*	1%

Bioassay records (PubChem BioAssay)
